Assay outcomes deposited in PubChem BioAssay by National Center for Advancing Translational Sciences (NCATS).
Sampled rows, rich in hits. Any-hit rate of the full collection: about 4.6%.
TRHR PAM: allosteric enhancers of human TRH receptor; P34981; AID 493056; TRHR cells, fluo-8 calcium fluorescence, EC20 TRH enhancement; hit rate 0.66% among 360,000; enhancement, % at 2 µM; in the data active means enhancement above about 30%; further: 0% is about no effect
Target sequence (P34981 whole entry, looked up): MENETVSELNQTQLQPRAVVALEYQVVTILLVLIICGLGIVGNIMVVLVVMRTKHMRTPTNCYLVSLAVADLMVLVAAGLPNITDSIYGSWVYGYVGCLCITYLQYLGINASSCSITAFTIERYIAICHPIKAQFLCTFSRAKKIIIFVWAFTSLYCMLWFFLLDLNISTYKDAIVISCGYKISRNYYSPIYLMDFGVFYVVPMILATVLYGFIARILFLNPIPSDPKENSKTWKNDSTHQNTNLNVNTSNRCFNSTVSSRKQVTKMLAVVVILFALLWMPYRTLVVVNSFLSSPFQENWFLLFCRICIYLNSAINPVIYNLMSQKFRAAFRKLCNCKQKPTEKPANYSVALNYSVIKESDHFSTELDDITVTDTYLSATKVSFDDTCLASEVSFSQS
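TRHR-expressing cells loaded with fluo-8 calcium dye were read kinetically (ex 480/em 530) during compound addition, then stimulated with an EC20 of TRH (10 nM final). Enhancement of the Gq-mediated intracellular calcium response was scored.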
D1 PAM: potentiators of human D1 dopamine receptor | potentiation, % at 10 µM | hit rate 0.036% among 360,000 | AID 504651 | HEK293 TREx D1 cells, calcium flux, dopamine EC20 potentiation; in the data active means potentiation above about 30%; further: 0% is about no effect
TRHR agonist: activates the human TRH receptor; hit rate 0.18% among 360,000; activation, % at 2 µM; AID 493084; TRHR cells, calcium flux fluo-8, FDSS agonist mode; further: 0% is about no effect
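Steps: seed TRHR cells overnight; add fluo-8 no-wash Ca dye, RT 30 min–1.5 h; record 10 s baseline; pin-transfer compounds; monitor fluorescence 1 cycle/s for the agonist window. Calcium increases flag candidate agonists.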
D1 antag: antagonists of human D1 dopamine receptor. activity change, negative = inhibition, % at 10 µM. hit rate 3.2% among 360,000. HEK293 TREx D1 cells, calcium flux, dopamine EC80; active compounds read low. P21728. AID 504652; in the data active means activity change below about -30%; further: on the % scale 0 is the no-effect control and ±100 the full control effect
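Cells carrying a force-coupled, tetracycline-inducible human D1 receptor report calcium flux. Each well gets a 10 s baseline, compound with 180 s monitoring, then an EC80 dopamine stimulus with a second 180 s kinetic read.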
D1 agonist: human D1 receptor agonism; P21728; AID 504660; HEK293 T-REx D1 cells, calcium flux, agonist mode; activation, % at 2 µM; hit rate 1% among 360,000; further: 0% is about no effect
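Inducible HEK293 T-REx D1 cells, force-coupled to calcium signalling, were plated at 4000 cells/well with tetracycline and held overnight at 30 C. After no-wash calcium dye loading, compound-evoked calcium rise over 180 s flagged agonists.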
* = called active by the depositor. Unless noted, no stated cut-off is given here; in the data, active means activation above about 30%; inactive means the rest.

SMILES	TRHR PAM	D1 PAM	TRHR agonist	D1 antag	D1 agonist
CC(=O)COc1ccc2c(-c3cccc([N+](=O)[O-])c3)cc(=O)oc2c1	-8	-1	0	2	0
Cc1ccc(S(=O)(=O)N(C)C)cc1NC(=O)CSc1nnnn1-c1ccc(O)cc1	1	-1	2	-8	3
CCOC(=O)C1CCN(CC(C)(C)NS(=O)(=O)c2ccc(C)cc2)CC1	27	-8	-1	0	6
O=C1CCNc2ccc(-c3ccccc3)cc21	9	-8	17	-13	68*
COc1ccc(OC)c(/C=N/N=C(\N)c2nonc2N)c1	-5	-3	0	-30*	1
COc1ccc(Cn2c(=O)c3oc4ccccc4c3n(Cc3ccccc3)c2=O)cc1	35*	-1	0	-4	2
O=C(OCCN=C1NS(=O)(=O)c2ccccc21)c1ccccc1	-4	-1	-1	-4	1
Cc1ccc(CCNC(=O)c2ccc(CSCc3ccc(C)cc3)o2)cc1	-3	-2	3	-5	31*
O=C(NCc1nc(-c2ccc(C(F)(F)F)cc2)no1)c1cccs1	2	2	0	-34*	4
CC1CCCCC12NC(=O)N(CC(=O)NCC(=O)Nc1ccc(F)c(F)c1F)C2=O (stereo unspecified)	-7	-1	1	-9	6
CCC(C(=O)NCCc1ccc(OC)cc1OC)n1nc(C)n2c(cc3occc32)c1=O (stereo unspecified)	-6	0	-1	3	4
COC(=O)C1(c2ccccc2)NC(c2ccc(O)cc2)C2C(=O)N(c3ccc4c(c3)OCO4)C(=O)C21 (stereo unspecified)	-1	-5	0	-56*	0
O=C(O)CC1S/C(=N/N=C/C=C/c2ccccc2)NC1=O (stereo unspecified)	0	0	0	19	1
COc1ccc(N2C(=O)c3cccc4cccc(c34)C2=O)cc1	-2	-4	0	8	1
O=C(NCCc1c[nH]c2ccccc12)/C(=C\c1cccnc1)NC(=O)c1cccs1	3	2	0	4	3
C/C=C/c1ccc(OC)c(OC(C)=O)c1	-5	-6	0	-76*	1
Cc1ccc(OCCOCCn2ccnc2)c(Br)c1	16	-8	-1	-55*	31*
COc1cc(OC)c(NC(=O)c2c(-c3ccccc3)noc2C)cc1Cl	4	-4	0	-9	1
COc1ccc(CNC(=O)CN(C)S(=O)(=O)c2ccc3[nH]c4c(c3c2)CCCC4)cc1	47*	0	1	-4	-1
Cc1ccc(OCCSc2nc3ccccc3n2CC(=O)N2CCCCC2)c(C)c1	-7	-3	0	-44*	8
CC1CCN(C(=O)CSc2n[nH]c(-c3cccs3)n2)CC1	-1	13	-1	2	4
Clc1ccc2nc(CSCc3ccccc3)cn2c1	-2	3	-1	-3	-4
CCOc1cc(CNCc2cccnc2)ccc1OCC(=O)NC(C)(C)C	36*	-6	0	3	3
O=C(NCc1ccc(F)cc1)c1ccc(CS(=O)Cc2ccc(Cl)cc2)o1 (stereo unspecified)	10	-5	-2	-26	17
Oc1ccc(Cl)cc1C1C=C(c2ccc3c(c2)OCO3)NC(c2cc(Br)ccc2F)N1 (stereo unspecified)	-2	-2	2	-9	31*
SMILES	TRHR PAM	D1 PAM	TRHR agonist	D1 antag	D1 agonist
O=C(Cc1ccc(Cl)cc1)Nc1ncc([N+](=O)[O-])s1	-14	-6	2	-43*	31*
Cc1ccc2cccc(S(=O)(=O)N3CCN(c4cccc(Cl)c4)CC3)c2n1	-1	-4	0	-5	2
Cc1ccc(-n2nnc3c(=O)n(CC(=O)NCc4ccccc4)cnc32)cc1	-4	-3	0	-8	-1
Cc1ccc(C)c(S(=O)(=O)N2CCC3(CC2)OCCO3)c1	1	-3	0	10	36*
COC(=O)Cn1cccc1C(=O)c1ccccc1	14	-10	0	-12	0
CCC(=O)N1CCc2cc(S(=O)(=O)NCCC(=O)N3CCN(c4cccc(C)c4)C(C)C3)ccc21 (stereo unspecified)	2	-7	0	-40*	11
COc1ccccc1NC(=O)CSc1nnc2c3ccccc3n(C)c2n1	6	-6	-1	2	0
COc1cc(C2c3c(oc4ccc(C)cc4c3=O)C(=O)N2c2cc(C)ccn2)cc(OC)c1OC (stereo unspecified)	13	0	0	9	5
CC(=O)N1CCc2cc(S(=O)(=O)NC(Cc3ccccc3)C(=O)NC3CCCCCC3)ccc21 (stereo unspecified)	-4	2	-1	7	3
CCCS(=O)(=O)N1CCN(C2Cc3ccccc3C2)CC1	12	0	-1	-14	3
CC(C)OCCCNc1ncnc2c1cnn2-c1ccccc1	33*	-2	0	-37*	0
C=CC[n+]1ccn(-c2nc3ccccc3nc2[N-]S(=O)(=O)c2cccs2)c1	16	2	0	7	1
CCc1ccc(NC(=O)CSc2nc3c(sc4ccccc43)c(=O)n2CCCOC(C)C)cc1	5	-3	0	-35*	4
COC(=O)c1c(N(S(C)(=O)=O)S(C)(=O)=O)sc2c1CCN(c1ncc(C(F)(F)F)cc1Cl)C2	1	-3	-1	-2	6
COc1cc(-c2n[nH]c(=S)n2/N=C/c2cccn2C)cc(OC)c1OC	2	-2	19	-59*	78*
CCN(CC(=O)Nc1ccc2c(c1)OCCO2)C(=O)CC(NC(C)=O)c1ccccc1 (stereo unspecified)	-2	-7	0	9	-1
CC(C)(C)c1ccc(C(=O)NCCOc2ccccc2)cc1	-4	-3	-1	-31*	7
COc1ccc(-c2nc(SCC(=O)c3ccc(Br)cc3)n[nH]2)cc1	-8	-5	0	8	-1
Cc1ccc(C(=O)N2CCCCC2C(=O)O)o1 (stereo unspecified)	-3	-1	0	5	1
Clc1ccc(CNC2CCCC2)c(Cl)c1	8	5	0	10	2
O=C(CCN1C(=O)C2C3CCC(C3)C2C1=O)OCC(=O)c1cccc([N+](=O)[O-])c1 (stereo unspecified)	2	5	0	-6	3
COC(=O)CCCNC(=O)c1ccc(OS(=O)(=O)c2cc([N+](=O)[O-])ccc2C)cc1	2	4	-1	-11	63*
COc1ccc(C(=O)CN2C3=NCCCN3c3ccccc32)cc1OC	-7	-2	0	-44*	0
Cc1cccc(-n2c(SCC(=O)N3CCCC3)nc3n[nH]c(C)c3c2=N)c1	40*	2	-1	-10	6
CCOc1ccc(Br)cc1CNCCSc1nnnn1-c1ccccc1	-14	1	7	-38*	106*
O=C(COC(=O)Cc1c(Cl)cccc1Cl)NCCC1=CCCCC1	-5	-1	0	-3	35*
CCCn1c(SC(C(=O)Nc2cc(C)ccc2OC)c2ccccc2)nc2ccccc2c1=O (stereo unspecified)	4	1	1	-96*	1
Cc1c(C(=O)Nc2cccc(F)c2)sc2nc(-c3cc4ccccc4oc3=O)[nH]c(=O)c12	4	4	0	-36*	-1
